According to ChEMBL document CHEMBL4296182, “CO-ADD screening of NIH NCI Diversity Set V”:
For part of these data: Potency and affinity values are given separately.

Tests used:
Staphylococcus aureus = test: Antibacterial activity against Staphylococcus aureus MRSA ATCC 43300 (CO-ADD:GP_020); MIC in CAMBH media using NBS plates, by Resazurin F(560/590); format: functional; conditions: Concentration 20 uM, ASSAY_TEST Inhibition of Bacterial Growth, detection method Resazurin, Fluorescence (ex560/em590), MEDIA CAMHB, plate type 384well, CORNING #3640, time 18 hr
Acinetobacter baumannii = test: Antibacterial activity against Acinetobacter baumannii ATCC 19606 (CO-ADD:GN_034); MIC in CAMBH media using NBS plates, by Resazurin F(560/590); format: functional; conditions: Concentration 20 uM, ASSAY_TEST Inhibition of Bacterial Growth, detection method Resazurin, Fluorescence (ex560/em590), MEDIA CAMHB, plate type 384well, CORNING #3640, time 18 hr
Escherichia coli = test: Antibacterial activity against Escherichia coli ATCC 25922 (CO-ADD:GN_001); MIC in CAMBH media using NBS plates, by Resazurin F(560/590); format: functional; conditions: Concentration 20 uM, ASSAY_TEST Inhibition of Bacterial Growth, detection method Resazurin, Fluorescence (ex560/em590), MEDIA CAMHB, plate type 384well, CORNING #3640, time 18 hr
Klebsiella pneumoniae = conditions: Concentration 20 uM; ASSAY_TEST Inhibition of Bacterial Growth; detection method Absorption (OD600); MEDIA CAMHB; plate type 384well; NBS; CORNING #3640; time 18 hr
Candida albicans = conditions: 20 µM
Cryptococcus neoformans = conditions: Concentration 20 uM; ASSAY_TEST Inhibition of Fungal Growth; detection method Resazurin; Absorption (OD600-OD570); plate type 384well; NBS; CORNING #3640

Row | SMILES | Inhibition (Staphylococcus aureus) [%] | Inhibition (Acinetobacter baumannii) [%] | Inhibition (Escherichia coli) [%] | Inhibition (Klebsiella pneumoniae) [%] | Inhibition (Candida albicans) [%] | Inhibition (Cryptococcus neoformans) [%]
1 | CCSc1nc(C)cc(S)n1 | 8.56 | -11.79 | 13.36 | 13.31 | 25.2 | -6
2 | Cc1oc2c(c(C)nn2-c2ccccc2)c(=O)c1Cl | -0.13 | -6.85 | 7.16 | 9.65 | 14.3 | 35.87
3 | CCC1(C(=O)OC)CCc2c(cc(OC)c3ccccc23)C1=O (stereo unspecified) | 5.5 | -17.62 | 8.82 | 8.69 | 3.67 | -10.67
4 | Oc1ccc(Cc2ccc(Cl)cc2)c(O)c1 | 10.37 | -6.86 | 10.87 | 7.26 | -0.85 | -7.42
5 | Oc1ccc2ccccc2c1/N=N/c1ccc(F)cc1 | 3.11 | 4.07 | -0.77 | 13.5 | -3.66 | -8.4
6 | N#C/C(=C\c1c[nH]c2ccccc12)C(N)=O | 13.33 | 12.56 | 0.03 | 10.43 | 4.53 | -10.69
7 | N#CCc1cnc2ccccc2n1 | 13.21 | -15.61 | 3.75 | 2.07 | -2.07 | -9.92
8 | O=C(O)c1ccc(N2CCCCC2)cc1O | 7.99 | -7.54 | 7.11 | 12.65 | 8.64 | -11.23
9 | CSc1nc(O)nnc1Sc1ccccc1 | -5.45 | -15.47 | 6.74 | 7.57 | 13.4 | -16.19
10 | Cc1cc(O)cc2c1[C@H]1CC[C@]3(C)C(=O)CC[C@H]3[C@@H]1C=C2 | 24.45 | 13.8 | 29.29 | -0.57 | 12.1 | -1.77
11 | CC1=NN(c2ccccc2)C(=O)C1C(=S)SC1CC(=O)NC1=O (stereo unspecified) | 3.9 | 14.97 | -13.13 | 16.67 | 6.57 | 3.97
12 | N#C/C(=C\c1ccc[nH]1)C(=O)c1ccccc1 | 9.96 | 7.21 | 0.79 | 8.89 | 10.3 | -7.32
13 | CCS(=O)(=O)C1C(=O)N(C)C(S(=O)(=O)CC)C(=O)N1C (stereo unspecified) | 23.63 | 9.14 | 3.65 | 7.03 | 1.37 | -11.73
14 | CN(C)c1ccc(/C=C/c2ccc3ccccc3n2)cc1 | -2.51 | 5.82 | 5.25 | 10.87 | 5.63 | -14.32
15 | Cc1cc(C)c2c(SC(C)C)nc(N)nc2n1 | -0.52 | -6.63 | 2.33 | 4.23 | 0.54 | -10.66
16 | c1ccc(-c2nnc3nc(N4CCCCC4)nc(N4CCCCC4)n23)cc1 | -3.53 | -1.96 | 14.28 | 1.6 | 1.09 | -15.11
17 | c1ccc(Sc2ncccn2)nc1 | 20.57 | -8.37 | 7.64 | 5.74 | 3.74 | -10.47
18 | NC(=O)c1nc2c([nH]c1=O)CCCC2 | 15.95 | -15.59 | 13.49 | -0.68 | -0.94 | -4.35
19 | Oc1ccccc1-n1c(-c2ccccc2)ccc1-c1ccccc1 | 3.47 | 1.43 | 1.29 | 19.15 | 11.1 | -2.48
20 | CC(C)(C)c1ccc(NS(=O)(=O)c2ccc(N)cc2)cc1 | 8.8 | 3.26 | -6.26 | 16.84 | 3.64 | -7.4
21 | CC(=O)Nc1cc(NC(C)=O)ncn1 | 12.16 | -10.63 | 12.12 | 16.66 | 3.12 | -1.27
